About 79,000 compounds went through this panel and 15% of them were active in at least one assay; those are over-represented in the sample as a whole. Unmarked numbers belong to inactive results. Active and inactive are the calls of the source. No stated cut-off is given here; in the data, active means growth inhibition above about 70%; inactive means the rest. Where a SMILES comes first, the peptide text is derived from it. The star is where a group is joined. Boc = CC(C)(C)OC(=O)*
Assay: NCI Yeast Anticancer Drug Screen. Data for the sgs1 mgt1 strain (AID 161);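 further: 0% = growth of cultures given vehicle only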
Conditions: S. cerevisiae sgs1 mgt1 strain, at 50.0 µM, hits give high values
Outline: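 Growth of a repair-deficient yeast mutant was monitored after compound treatment and expressed as inhibition relative to vehicle-treated cultures.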

Row | SMILES | growth inhibition
1 | CC(=O)CC(=O)Nc1cccc(O)c1 | -14.9%
2 | Nc1ccc(S(=O)(=O)N(CCO)CCO)cc1 | -20.9%
3 | CCOP(=O)(OCC)C(Cc1cn(S(=O)(=O)c2ccc(C)cc2)cn1)C(=O)O (stereo not given) | 5.9%
4 | Cc1ncc(CSC(=N)N)n1Cc1ccccc1 | -6.55%
5 | CC(C)(Nc1nc2c(ncn2C2OC(CO)C(O)C2O)c(=O)[nH]1)P(=O)(O)O (stereo not given) | 17%
6 | O=C(O)c1c(Br)c(Br)c(Br)c(Br)c1C1c2ccc(O)cc2Oc2cc(O)ccc21 | 35%
7 | Cc1cccc2c1Oc1ccccc1C2N1C(=O)/C(=C/c2ccc(Cl)c(Cl)c2)SC1=S (stereo not given) | 6.75%
8 | Cc1cc2c(C)n(Cc3ccc(Cl)cc3Cl)nc2c(C#N)c1C | -9.6%
9 | ClC1=C(Cl)C2(Cl)C3C(CC4C3C3(Cl)C(Cl)=C(Cl)C4(Cl)C3(Cl)Cl)C1(Cl)C2(Cl)Cl (stereo not given) | -2.75%
10 | Cc1ccc(CCCC(=O)O)cc1C | -7.05%
11 | C(=C\CSc1ccccn1)/CSc1ccccn1 | 56.6%
12 | Fc1ccc(CC(F)F)cc1 | 14.4%
13 | CC(=O)OC1/C=C(\C)C(OC(C)=O)C/C=C(/C)CCC2C(/C=C/C1=O)C2(C)C (stereo not given) | 78.1% (active)
14 | c1cc2nc(c1)CSCCCCCCCCSC2 | 17.8%
15 | COc1c(C)c(C)c(Br)c(C)c1C | 6.7%
16 | C=C(CN(C)C)C1(c2ccccc2)CC2(CCCC2)C(=O)O1 (stereo not given) | 13.3%
17 | Cc1ccc(-c2nc3ccccc3cc2N)cc1 | -0.45%
18 | Cc1cccc(N=Nc2c(C)nc(N)nc2C)c1C | 2.1%
19 | CCC1(O)CC2CN(CCc3c([nH]c4ccccc34)C(C(=O)OC)(c3cc4c(cc3OC)N(C)C3C(O)(C(N)=O)C(O)C5(CC)C=CCN6CCC43C65)C2)C1 (stereo not given) (tested in a mixture with another compound) | -0.35%
20 | Nc1nc(N)nc(C2CC3C=CC2C3)n1 (stereo not given) | -4.4%

Row | SMILES | growth inhibition
21 | COc1ccccc1/C=N/NC(=O)CCCCCCCCC(=O)N/N=C/c1ccccc1OC | -4.4%
22 | Nc1ccc2c(c1)C(=O)N(OS(=O)(=O)c1ccccc1)C2=O | 41.2%
23 | O=C(C[n+]1csc2ccccc21)c1ccc(-c2ccccc2)cc1 | -11.9%
24 | CN1C(=O)N/C(=C\c2ccc(S(=O)(=O)N/N=C\C(O)C(O)C(O)CO)cc2)C1=O (stereo not given) | -22.9%
25 | Clc1ccc2c(Cl)ncnc2c1I | 28.9%
26 | CCCCn1[nH]c(=O)ccc1=O | 1.9%
27 | CCCCCCCCC(=O)OCC(=O)c1ccc(-c2ccccc2)cc1 | 3.35%
28 | CC(C)(C)C([O-])=C1C(=O)c2ccccc2C1=O.CC(C)(C)C([O-])=C1C(=O)c2ccccc2C1=O.CC[O-].CC[O-].[Ti+4] | 57.4%
29 | Cc1cc([N+](=O)[O-])c(Cl)cc1Cl | -9.35%
30 | CC12CCC(CC1)C(C)(C)N=C(N)S2 | -2.75%
31 | Clc1ccc(N=Cc2ccc(C=Nc3ccc(Cl)c(Cl)c3)cc2)cc1Cl | 15.7%
32 | CCCC(=O)Oc1cccc(C)c1 | 0.1%
33 | CCCCCCCCCCCC(=O)NC(=S)Nc1cc(OC)ccc1OC | -2.9%
34 | CCCCN1CCNC1=S | 4.25%
35 | CCOC(=O)C(CC(C)C)NC(=O)C(Cc1ccccc1)NC(=O)CNC(=O)OC(C)(C)C (stereo not drawn) (Boc-Gly-Phe-Leu-OEt; configuration not given here) | 9.45%
36 | Cc1ccc(S(=O)(=O)Oc2c(Cl)c(Cl)c(Cl)c(Cl)c2Cl)cc1 | 2.2%
37 | CC1CC2C3(C1)CC(C(=O)OC3=O)C2(C)C (stereo not given) | -7.35%
38 | S=c1[nH]c(=S)c2[nH]cnc2[nH]1 | -7.1%
39 | COc1ccc2cc(C(C)C(O)c3cc(F)c(F)c(F)c3F)ccc2c1 (stereo not given) | -10.7%
40 | C=CCNC(=O)c1ccc[n+](CC(=O)Nc2ccccc2)c1 | -1.1%
